Test results published in the supplement of paper PMC9262897, “Low-cost anti-mycobacterial drug discovery using engineered E. coli” (Nature Communications, 2022).
Structures can show the parent of a compound that is named as a salt. ± gives the standard deviation of the averaged measurements.

Legend:
Assay in all cases: growth (OD600 after 10 h); higher = more growth (less inhibition)
[1] = tested on: E. coli TESEC Alr+ wild-type control; details: compound 0.1 mM; raw OD600 reference: median of DMSO wells 0.241, cell-free background 0.041
Method: (§1)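 TESEC Mtb Alr E. coli, or the Alr+ wild-type control, in 384-well plates with Prestwick library compounds at 0.1 mM and 1% DMSO, across arabinose induction levels of 1E3 to 1E7 nM. Growth is read as OD600 after 10 h at 37 °C in triplicate biological replicates.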

E. coli TESEC Mtb Alr [2] = details: compound 0.1 mM
Method: as §1

E. coli TESEC Mtb Asd = details: compound 0.1 mM
Method: (§2)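 TESEC E. coli strains in which the native enzyme is deleted and replaced by arabinose-inducible Mtb Asd, DapB, CysH or TrpD, each grown in its selective medium. Strains were screened against the Prestwick library at 0.1 mM and 1% DMSO in 384-well format at low and high arabinose induction. Growth is read as OD600 after 10 h in triplicate.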

E. coli TESEC Mtb DapB = details: compound 0.1 mM
Method: as §2

E. coli TESEC Mtb Alr [3] = details: compound 0.1 mM; remark: listed apart in the source
Method: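 TESEC Mtb Alr E. coli (ΔaraC ΔtolC ΔentC Δalr ΔdadX, arabinose-inducible Mtb Alr) or the Alr+ wild-type control strain, grown in defined M9-fructose medium without D-alanine in 96-well plates with Prestwick library compounds at 0.1 mM and 1% DMSO. Low Alr induction is 0.1 µM arabinose and high induction is 10 mM arabinose.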

[4] = arabinose 1000 nM, raw OD600 reference: median of DMSO wells 0.294, cell-free background 0.041
[5] = arabinose 10000 nM, raw OD600 reference: median of DMSO wells 0.264, cell-free background 0.041
[6] = arabinose 100000 nM, raw OD600 reference: median of DMSO wells 0.201, cell-free background 0.041
[7] = arabinose 1000000 nM, raw OD600 reference: median of DMSO wells 0.193, cell-free background 0.041
[8] = arabinose 10000000 nM, raw OD600 reference: median of DMSO wells 0.146, cell-free background 0.041
[9] = arabinose induction (level): High, raw OD600 reference: median of DMSO wells 0.331, cell-free background 0.041
[10] = arabinose induction (level): Low, raw OD600 reference: median of DMSO wells 0.417, cell-free background 0.041
[11] = arabinose induction (level): High, raw OD600 reference: median of DMSO wells […], cell-free background 0.041
[12] = arabinose induction (level): Low, raw OD600 reference: median of DMSO wells 0.227, cell-free background 0.041
[13] = arabinose 100 nM, raw OD600 reference: median of DMSO wells 0.413, cell-free background 0.052
[14] = arabinose 10000000 nM, raw OD600 reference: median of DMSO wells […], cell-free background 0.052

SMILES	growth [1]	growth (E. coli TESEC Mtb Alr [2]; [4])	growth (E. coli TESEC Mtb Alr [2]; [5])	growth (E. coli TESEC Mtb Alr [2]; [6])	growth (E. coli TESEC Mtb Alr [2]; [7])	growth (E. coli TESEC Mtb Alr [2]; [8])	growth (E. coli TESEC Mtb Asd; [9])	growth (E. coli TESEC Mtb Asd; [10])	growth (E. coli TESEC Mtb DapB; [11])	growth (E. coli TESEC Mtb DapB; [12])	growth (E. coli TESEC Mtb Alr [3]; [13])	growth (E. coli TESEC Mtb Alr [3]; [14])
C[C@H]1NC(=O)NC1=O [Methylhydantoin-5-(D)]	0.257 ± 0.0085	0.323 ± 0.014	0.268 ± 0.005	0.2 ± 0.019	0.186 ± 0.0032	0.156 ± 0.0032	0.46 ± 0.085	0.467 ± 0.0073	0.202 ± 0.012	0.244 ± 0.012	0.405 ± 0.015	0.321 ± 0.015
CNc1ncnc2c1ncn2[C@@H]1O[C@H](CO)[C@@H](O)[C@H]1O [N6-methyladenosine]	0.283 ± 0.008	0.334 ± 0.023	0.263 ± 0.0068	0.261 ± 0.012	0.189 ± 0.003	0.15 ± 0.0032	0.343 ± 0.044	0.416 ± 0.023	0.21 ± 0.0029	0.209 ± 0.0066	0.28 ± 0.065	0.364 ± 0.0048
NS(=O)(=O)Cc1noc2ccccc12 [Zonisamide]	0.252 ± 0.013	0.301 ± 0.012	0.2543 ± 0.0014	0.203 ± 0.0022	0.19 ± 0.0041	0.139 ± 0.0077	0.296 ± 0.019	0.389 ± 0.02	0.201 ± 0.0092	0.234 ± 0.012	0.406 ± 0.0079	0.353 ± 0.018
NC(=O)c1ccc[n+]([C@@H]2O[C@H](COP(=O)([O-])OP(=O)(O)OC[C@H]3O[C@@H](n4cnc5c(N)ncnc54)[C@H](O)[C@@H]3O)[C@@H](O)[C@H]2O)c1 [Nadide]	0.282 ± 0.006	0.363 ± 0.018	0.339 ± 0.0072	0.238 ± 0.031	0.245 ± 0.0026	0.175 ± 0.0086	0.428 ± 0.012	0.441 ± 0.0097	0.21 ± 0.0067	0.216 ± 0.02	0.415 ± 0.025	0.416 ± 0.0063
C/C(=C(\CCOP(=O)(O)O)SC(=O)c1ccccc1)N(C=O)Cc1cnc(C)nc1N [Benfotiamine]	0.2481 ± 0.0011	0.317 ± 0.014	0.257 ± 0.0029	0.205 ± 0.019	0.186 ± 0.006	0.141 ± 0.0056	0.352 ± 0.068	0.41 ± 0.11	0.188 ± 0.0089	0.224 ± 0.032	0.404 ± 0.0067	0.359 ± 0.0094
CC(=O)CCCCn1c(=O)c2c(ncn2C)n(C)c1=O [Pentoxifylline]	0.2306 ± 0.0011	0.276 ± 0.0075	0.2728 ± 0.0025	0.203 ± 0.013	0.187 ± 0.0042	0.134 ± 0.0031	0.297 ± 0.079	0.387 ± 0.029	0.2 ± 0.024	0.207 ± 0.019	0.431 ± 0.0088	0.363 ± 0.006
CC(C)(Oc1ccc(CCNC(=O)c2ccc(Cl)cc2)cc1)C(=O)O [Bezafibrate]	0.249 ± 0.0031	0.296 ± 0.0036	0.237 ± 0.0024	0.208 ± 0.028	0.163 ± 0.0041	0.138 ± 0.0072	0.237 ± 0.074	0.298 ± 0.021	0.184 ± 0.012	0.216 ± 0.013	0.43 ± 0.0059	0.322 ± 0.019
Oc1ccc(C2CNCCc3c2cc(O)c(O)c3Cl)cc1 (centres undefined) [Fenoldopam]	0.0924 ± 0.0031	0.0795 ± 0.0009	0.0538 ± 0.0026	0.0873 ± 0.0018	0.0562 ± 0.0034	0.086 ± 0.0096	0.113 ± 0.0085	0.126 ± 0.017	0.149 ± 0.035	0.135 ± 0.029	0.104 ± 0.048	0.0738 ± 0.006
CNCCc1ccccn1 [Betahistine mesylate]	0.251 ± 0.0026	0.302 ± 0.006	0.269 ± 0.0066	0.243 ± 0.047	0.182 ± 0.0047	0.164 ± 0.005	0.299 ± 0.087	0.4 ± 0.042	0.217 ± 0.025	0.25 ± 0.017	0.408 ± 0.014	0.319 ± 0.025
CC(C)COCC(CN(Cc1ccccc1)c1ccccc1)N1CCCC1 (centres undefined) [Bepridil hydrochloride]	0.03963 ± 0.00021	0.03953 ± 0.00038	0.03937 ± 0.00031	0.04057 ± 0.00029	0.03933 ± 5.8e-05	0.0411 ± 0.0014	0.04653 ± 0.00032	0.0475 ± 0.0016	0.0467 ± 0.0011	0.04587 ± 0.00031	0.304 ± 0.21	0.0512 ± 0.0012
CC(C)N1CCN(c2ccc(OCC3COC(Cn4cncn4)(c4ccc(Cl)cc4Cl)O3)cc2)CC1 (centres undefined) [Terconazole]	0.193 ± 0.011	0.266 ± 0.023	0.266 ± 0.0048	0.23 ± 0.022	0.205 ± 0.0063	0.15383 ± 0.00015	0.252 ± 0.021	0.397 ± 0.14	0.198 ± 0.0065	0.223 ± 0.011	0.412 ± 0.014	0.315 ± 0.019
CN(C)CCCOc1nn(Cc2ccccc2)c2ccccc12 [Benzydamine hydrochloride]	0.183 ± 0.0043	0.224 ± 0.012	0.25 ± 0.0088	0.167 ± 0.0029	0.112 ± 0.0038	0.146 ± 0.0037	0.193 ± 0.043	0.348 ± 0.023	0.192 ± 0.023	0.216 ± 0.051	0.404 ± 0.0075	0.283 ± 0.021
CNCCC(Oc1ccccc1OC)c1ccccc1 (centres undefined) [Nisoxetine hydrochloride]	0.206 ± 0.015	0.258 ± 0.011	0.2337 ± 0.0022	0.173 ± 0.004	0.153 ± 0.0049	0.139 ± 0.0023	0.247 ± 0.049	0.405 ± 0.026	0.149 ± 0.031	0.2 ± 0.018	0.4 ± 0.011	0.346 ± 0.018
COc1ccc2[nH]c([S+]([O-])Cc3ncc(C)c(OC)c3C)nc2c1 (centres undefined) [Omeprazole]	0.19 ± 0.0022	0.232 ± 0.0033	0.2749 ± 0.0018	0.168 ± 0.011	0.122 ± 0.0034	0.131 ± 0.0049	0.298 ± 0.04	0.388 ± 0.025	0.167 ± 0.0081	0.1748 ± 0.0014	0.399 ± 0.016	0.263 ± 0.018
CO[C@H]1/C=C/O[C@@]2(C)Oc3c(C)c(O)c4c(O)c(c(/C=N/N5CCN(C6CCCC6)CC5)c(O)c4c3C2=O)NC(=O)/C(C)=C\C=C\[C@H](C)[C@H](O)[C@@H](C)[C@@H](O)[C@@H](C)[C@H](OC(C)=O)[C@@H]1C [Rifapentine]	0.0433 ± 0.00049	0.0468 ± 0.0029	0.04193 ± 0.00032	0.042 ± 0.00082	0.0431 ± 0.0013	0.04243 ± 0.00025	0.0584 ± 0.0025	0.0547 ± 0.0039	0.102 ± 0.087	0.0512 ± 0.00082	0.0847 ± 0.014	0.0548 ± 0.0062
C[C@]12CC[C@@H]3c4ccc(OS(=O)(=O)O)cc4CC[C@H]3[C@@H]1CCC2=O [Estropipate]	0.229 ± 0.0082	0.277 ± 0.011	0.251 ± 0.0064	0.177 ± 0.011	0.151 ± 0.011	0.127 ± 0.0018	0.301 ± 0.023	0.413 ± 0.039	0.194 ± 0.016	0.195 ± 0.013	0.41 ± 0.0049	0.267 ± 0.0063
Cc1ccccc1C(OCCN(C)C)c1ccccc1 (centres undefined) [Orphenadrine hydrochloride]	0.208 ± 0.013	0.26 ± 0.024	0.266 ± 0.015	0.189 ± 0.0084	0.148 ± 0.0039	0.159 ± 0.0037	0.18 ± 0.015	0.383 ± 0.063	0.19 ± 0.0094	0.241 ± 0.021	0.412 ± 0.013	0.321 ± 0.029
